In the library only some 11% were active in any assay of this set; here they are far more common.
HTT aggregate: inhibitors of mutant huntingtin aggregate formation in PC12 cells. PC12 HttQ103-GFP aggregates, Acumen cytometry, 40 h. Potency, µM (doses to about 46.1 µM), without a hit: top-dose activity change, negative = inhibition, actives largely listed as inhibitors. actives 1.1% (n = 220,000). AID 1688; active = well fitted curve in the direction sought with a large enough effect; inconclusive = small, poorly fitted or top-dose-only effect, or another doubt; inactive = no such curve, though single readings can be large; an effect the other way counts as inactive or inconclusive; note: potency is the fitted concentration of half-maximal effect; % is set by controls: 0 for no effect and ±100 for the full control effect; nearly all actives have a fitted effect of over 60% in size
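Inducible Q103 Huntingtin exon 1–GFP PC12 line, 1500 cells/well in phenol red free DMEM with 5% equine and 5% calf serum. Tebufenozide 100 nM induced expression; compounds titrated; aggregates quantified by cytometry.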
GoLoco inh red: inhibitors of human Gai1-RGS12 GoLoco interaction (red fluorophore); actives 0.44% (n = 230,000); Gai1:RGS12 GoLoco peptide FP, rhodamine, 10 min; Potency, µM (highest dose often 61.6 µM), for the others: at the highest dose activity, negative = inhibition, actives largely listed as inhibitors; P63096; active = well fitted inhibition curve with a large enough effect, not every such curve was filed as active; inactive = no such curve, though single readings can be large or run the other way; note: potency is the fitted concentration of half-maximal effect; % is set by controls: 0 for no effect and ±100 for the full control effect; nearly all actives have a fitted effect of over 30% in size
PNC assembly inh: perinucleolar compartment assembly inhibition | PC3M PTB-GFP, PNC prevalence imaging, 16 h; hits give low values | actives 3.1% (n = 140,000) | activity change (PNC), negative = inhibition, % at 10 µM;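 active = readout at or below -70, meaning at least 70% loss of cells showing the perinucleolar compartment, a nuclear body marking cancer cells; inconclusive = readout between -30 and a set limit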;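 note: plate controls were DMSO wells for no effect and camptothecin positive control wells for full effect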
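Read-out is percentage of cells bearing a perinucleolar compartment, from automated 20x imaging of fixed, Hoechst-stained PC3M PTB-GFP cells. Cells were seeded 4 h, then exposed 16 h to compound (23 nl of library stock) in duplicate plates.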
ALDH1A1 block: ALDH1A1 (human) enzyme inhibition | P00352 | Purified ALDH1A1, NADH fluorescence, propionaldehyde substrate | Potency, µM (titrated, usually from 75.3 µM), for the others: top-dose activity, negative = inhibition, most hits filed as inhibitors | actives 7.3% (n = 220,000) | AID 1030;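 note: potency is the fitted concentration of half-maximal effect; plate controls were no enzyme wells and a reference inhibitor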
Target sequence (P00352 whole entry, looked up): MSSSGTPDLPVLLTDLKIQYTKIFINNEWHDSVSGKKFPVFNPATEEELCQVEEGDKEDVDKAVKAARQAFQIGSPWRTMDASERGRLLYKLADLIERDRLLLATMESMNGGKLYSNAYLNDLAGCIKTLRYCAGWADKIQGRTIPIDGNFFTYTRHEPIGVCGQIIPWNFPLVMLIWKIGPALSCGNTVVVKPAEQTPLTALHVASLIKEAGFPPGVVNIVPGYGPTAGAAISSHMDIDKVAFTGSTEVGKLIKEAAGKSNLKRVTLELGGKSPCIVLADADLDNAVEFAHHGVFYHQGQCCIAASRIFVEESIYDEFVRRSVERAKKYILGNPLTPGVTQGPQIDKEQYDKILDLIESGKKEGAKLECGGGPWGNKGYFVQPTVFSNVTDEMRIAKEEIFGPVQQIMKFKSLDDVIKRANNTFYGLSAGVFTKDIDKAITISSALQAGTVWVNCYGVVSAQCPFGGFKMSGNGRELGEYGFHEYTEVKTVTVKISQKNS
HPGD block: inhibitors of human 15-hydroxyprostaglandin dehydrogenase (HPGD) | P15428 | AID 894 | Potency, µM, for the others: top-dose activity change, negative = inhibition, usual class: inhibitors | actives 4.3% (n = 150,000) | purified HPGD, NADH fluorescence kinetic, PGE2 substrate; note: potency is the fitted concentration of half-maximal effect; % is set by controls: 0 for no effect and ±100 for the full control effect
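NADH formation kinetics: reaction with 30 uM PGE2 and 1 mM NAD+ (final), 20 nM enzyme, Tris-HCl pH 8 with Tween 20, after 15 min compound preincubation at room temperature. Fluorescence change, last versus first of five reads.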
HTT ATP protect: cytoprotection in Huntington HTT-Q103 PC12 cell model; PC12 HTT-Q103 induced, cytoprotection, ATP luminescence, 40 h; Potency, µM (top dose mostly 56.4 µM), for the others: cytoprotection (ATP increase), actives largely listed as activators; actives 0.14% (n = 230,000); AID 1471; active = well fitted curve in the direction sought with a large enough effect; inconclusive = small, poorly fitted or top-dose-only effect, or another doubt; inactive = no such curve, though single readings can be large; an effect the other way counts as inactive or inconclusive; note: potency is the fitted concentration of half-maximal effect; % of control where 0% means no effect; nearly all actives have a fitted effect of over 45% in size
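PC12 cells with ecdysone-inducible HTT exon 1 Q103-GFP, induced with 100 nM tebufenozide and co-treated with library compounds in a dose series (1536-well, 1500 cells/well). Cytoprotection read as ATP content by ATPlite luminescence.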
An asterisk follows results filed as active; [ ] = remark or other dose. Unless noted, calls come from the whole dose curve; as a rule, active = well fitted inhibition curve with a large enough effect (not every such curve was filed as active); inconclusive = small, poorly fitted or top-dose-only effect, or another doubt; inactive = no such curve, though single readings can be large or run the other way.

Results for O=C(/N=C1\NC(=O)C(F)(C(F)(F)F)S1)NC1CCCCC1 (stereo not given) ?
HTT aggregate: inconclusive; GoLoco inh red: -4%; PNC assembly inh: 17; ALDH1A1 block: 7.1µM*; HPGD block: 7.9µM*; HTT ATP protect: 2%

What do the screens show for `Cn1nc(-c2ccc(C(=O)NCCO)cc2)c2ccccc2c1=O`?
HTT aggregate: 2%[9.22 µM]; GoLoco inh red: 14%; HTT ATP protect: -18%[10 µM]

What do the screens show for `O=[N+]([O-])c1ccc(N2CCCCC2)nc1N1CCCCC1`?
HTT aggregate: -6%[9.22 µM]; GoLoco inh red: 13%; ALDH1A1 block: 0.32µM*; HTT ATP protect: -26%[10 µM]

Results for C/C(=N\NS(=O)(=O)c1ccc([N+](=O)[O-])cc1)c1ccc(NC(=O)c2ccco2)cc1 ?
HTT aggregate: 7%; GoLoco inh red: 1%; ALDH1A1 block: 25µM*; HTT ATP protect: -85%

Results for C/C(=N/NS(=O)(=O)c1ccc(Br)cc1)c1ccc(NC(=O)c2ccc(C)o2)cc1 ?
HTT aggregate: inconclusive; GoLoco inh red: -11%; PNC assembly inh: -16; ALDH1A1 block: -7%; HPGD block: -13%; HTT ATP protect: -74%

Results for CCOC(=O)C1=C(C)N(c2ccccc2)C(=O)/C1=C\c1ccc(O)c(OC)c1 ?
HTT aggregate: 31%[9.22 µM]; GoLoco inh red: -35%; HTT ATP protect: -4%[10 µM]

Results for Fc1c(F)c(F)c(CSc2nc3ccccc3[nH]2)c(F)c1F ?
HTT aggregate: 0%; GoLoco inh red: 8%; PNC assembly inh: 41; ALDH1A1 block: 4%; HPGD block: -13%; HTT ATP protect: 5%

Results for CCN(CC)c1ccc(/C=C/c2cc(-c3ccccc3)c3ccccc3n2)cc1 ?
HTT aggregate: 7%[9.22 µM]; GoLoco inh red: 132%; ALDH1A1 block: 11µM*; HTT ATP protect: -3%[10 µM]

How did O=C(CS(=O)(=O)c1ccccc1)NC1CCCCC1 do in these assays?
HTT aggregate: 23%; GoLoco inh red: 5%; ALDH1A1 block: 4%; HTT ATP protect: -4%[10 µM]

What do the screens show for `C=C(C)CC1(NC(C)c2ccccc2)CCCCC1` (stereo not given)?
HTT aggregate: -2%; GoLoco inh red: 2%; PNC assembly inh: -109*; ALDH1A1 block: 7%; HPGD block: 1%

Results for Cc1noc(NS(=O)(=O)c2ccc(NC(=O)C(CC(C)C)N3C(=O)c4ccccc4C3=O)cc2)c1C (stereo not given) ?
HTT aggregate: -8%[9.22 µM]; GoLoco inh red: 7%; HTT ATP protect: -9%[10 µM]

Results for COc1ccc(-c2ccc(=O)n(CC(=O)NC3CCc4ccccc43)n2)cc1OC (stereo not given) ?
HTT aggregate: 3%[9.22 µM]; GoLoco inh red: 14%; ALDH1A1 block: -2%; HTT ATP protect: 10%[10 µM]

How did N#C/C(=C\C1=C(N2CCOCC2)C(=C\c2ccc(Cl)cc2)/CC1)C(=O)Nc1ccccc1F do in these assays?
HTT aggregate: inconclusive; GoLoco inh red: -119%; PNC assembly inh: inconclusive; ALDH1A1 block: -2%; HPGD block: -21%; HTT ATP protect: 27%[10 µM]

Results for CCc1cccc(NC(=O)CSc2nc3c(c(=O)[nH]2)CCCC3)c1 ?
HTT aggregate: -17%; GoLoco inh red: -4%; PNC assembly inh: 4; ALDH1A1 block: 3%; HPGD block: 10µM*

Results for CCc1nn(CC(=O)Nc2ccc(Br)c(C)c2)c(=N)s1 ?
HTT aggregate: 18%; GoLoco inh red: 9%; ALDH1A1 block: 11µM*; HTT ATP protect: -26%

Results for CCOC(=O)OCC1OC(C#Cc2ccc(Br)cc2)C=CC1OC(=O)OCC (stereo not given) ?
ALDH1A1 block: -19%[13.5 µM]; HTT ATP protect: -11%[10 µM]

Screening results deposited in PubChem BioAssay by National Center for Advancing Translational Sciences (NCATS).
